The nature of test [1]: ATG_NF_kB_CIS: Attagene CIS-FACTORIAL HepG2 Assay for human Nuclear Factor Kappa B (NF-kB) (AID 2282991). To be noted: HepG2 Attagene cis-factorial NF-kB reporter mRNA; actives raise or lower the signal. An outline of the steps:
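Read-out: reporter transcript levels quantified by RT-PCR plus capillary electrophoresis of 6-FAM-labelled, HpaI-cut fragments. Transfected HepG2 cells, 24 h compound exposure, endogenous NF-kB-driven cis element; gain or loss scored versus DMSO.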

The nature of test [2]: ATG_NRF2_ARE_CIS: Attagene CIS-FACTORIAL HepG2 Assay for human Nuclear Factor Erythroid 2 Related Factor 2 (NFR2) response to Antioxidant Response Elements (ARE) (AID 2282992).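 As to AC50: reporter mRNA level measured by RT-PCR and capillary electrophoresis fluorescence.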 To be noted: HepG2 Attagene ARE/NRF2 reporter, transcription factor activity; actives raise or lower the signal. Put shortly:
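HepG2 cells transiently transfected with multiplexed cis-regulated reporter transcription units measure endogenous transcription factor activity. Reporter mRNA at 24 h is quantified by RT-PCR, fluorescent labelling and capillary electrophoresis, with bidirectional fitting relative to DMSO.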

Test [3] in a line: ATG_Oct_MLP_CIS: Attagene CIS-FACTORIAL HepG2 Assay for human Octamer-Binding Transcription Factor (Oct) (AID 2282993). To be noted: HepG2 Attagene cis-factorial Oct reporter, mRNA; actives raise or lower the signal. Put shortly: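 HepG2 cells transiently transfected with cis-promoter-driven multiplexed reporter transcription units, dosed for 24 h. Reporter mRNA quantified by RT-PCR, fluorescent labelling, HpaI digestion and capillary electrophoresis; bidirectional fits versus DMSO baseline.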

The nature of test [4]: BSK_3C_TissueFactor: BioMAP Diversity Plus: 3C Assay for Tissue Factor Biomarker Activity (AID 2282997). The following applies: BioMAP 3C HUVEC, tissue factor biomarker readout; actives raise or lower the signal. An outline of the steps:
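Primary human umbilical vein endothelial cells in the 3C system were exposed to test chemical for 24 h, then Tissue Factor measured by ELISA. Activity was fitted bidirectionally against DMSO as negative control and baseline.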

Test [5] is described as follows: BSK_3C_uPAR: BioMAP Diversity Plus: 3C Assay for Urokinase-type plasminogen activator receptor (uPAR) Biomarker Activity (AID 2282998). To be noted: BioMAP 3C HUVEC, uPAR biomarker ELISA; actives raise or lower the signal. Put shortly:
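Human umbilical vein endothelial primary cells were exposed to test chemical for 24 h. Cell-surface uPAR was then quantified by ELISA, and responses were fitted bidirectionally against DMSO as negative control and baseline.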
A general note: ELISA stands for enzyme-linked immunosorbent assay.

Test [6] is described as follows: BSK_3C_VCAM1: BioMAP Diversity Plus: 3C Assay for Vascular cell adhesion molecule 1 (VCAM1) Biomarker Activity (AID 2282999). The following applies: BioMAP 3C HUVEC, VCAM1 ELISA, cytokine-stimulated; actives raise or lower the signal. An outline of the steps:
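Human umbilical vein endothelial cells (3C system), biomarker read by ELISA 24 h after dosing; bidirectional fit against DMSO baseline. Cytotoxicity tracked by SRB total-protein staining in parallel cultures at biomarker time.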

Test [7] is described as follows: BSK_4H_Eotaxin3: BioMAP Diversity Plus: 4H Assay for Eotaxin 3 Biomarker Activity (AID 2283000).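 As to outcome: CCL26 protein level quantified by ELISA in parallel with SRB cytotoxicity check.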 The following applies: primary human endothelial cells (HUVEC); actives raise or lower the signal. Put shortly: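 HUVEC, 24 h post-dose, ELISA for Eotaxin-3/CCL26. Gain or loss of signal fitted bidirectionally vs DMSO baseline.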
Test [8] deals with human Peroxisome Proliferator-activated Receptor alpha (PPARa), PPARA (gene 5465) (UniProt Q07869). Nature of the test: ATG_PPARa_TRANS: Attagene TRANS-FACTORIAL HepG2 Assay for human Peroxisome Proliferator-activated Receptor alpha (PPARa) (AID 2283001; active = hit-call score of the fitted dose curve at least 0.9, where 1 is the maximum). Put shortly: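 HepG2 cells transiently transfected with multiplexed GAL4-UAS reporters driven by exogenous chimeric NR-Gal4 proteins; reporter mRNA measured after 24 h dosing. Read-out by RT-PCR, 6-FAM labelling, HpaI digestion and capillary electrophoresis; gain of signal versus DMSO.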

Test [9] addresses Cellular tumor antigen p53 (Homo sapiens) (UniProt P04637). Nature of the test: ATG_p53_CIS: Attagene CIS-FACTORIAL HepG2 Assay for human p53 Transcription Factor (AID 2282994). The following applies: HepG2 p53 cis-element reporter, Attagene mRNA; actives raise or lower the signal. Put shortly: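 HepG2 cells transiently transfected with multiplexed cis-regulated reporter transcription units read endogenous TF activity. After 24 h compound exposure, reporter mRNA was quantified by RT-PCR, fluorescent labelling, HpaI digestion and capillary electrophoresis; bidirectional fits versus DMSO baseline.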

The target of test [10] is human Peroxisome Proliferator-activated Receptor delta (PPARd), PPARD (gene 5467) (UniProt Q03181). Description: ATG_PPARd_TRANS: Attagene TRANS-FACTORIAL HepG2 Assay for human Peroxisome Proliferator-activated Receptor delta (PPARd) (AID 2283002; active = hit-call score of the fitted dose curve at least 0.9, where 1 is the maximum). Put shortly: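 Read-out: reporter mRNA induction, quantified by fluorescent RT-PCR products resolved by capillary electrophoresis. Human HepG2 liver cells carried transiently transfected Gal4-UAS reporter constructs with chimeric NR-Gal4 fusions. Cells were dosed for 24 h; DMSO served as baseline.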

Molecules are shown by their SMILES. Records with an inconclusive call do not appear. Where a structure was tested more than once in an assay, its records may differ in their call. Activity calls are given as the source filed them. The calls were made as follows, unless noted: active = hit-call score of the fitted dose curve at least 0.9, where 1 is the maximum; inactive = score below 0.9.

Cellular tumor antigen p53 (Homo sapiens), sequence (P04637 whole entry, looked up): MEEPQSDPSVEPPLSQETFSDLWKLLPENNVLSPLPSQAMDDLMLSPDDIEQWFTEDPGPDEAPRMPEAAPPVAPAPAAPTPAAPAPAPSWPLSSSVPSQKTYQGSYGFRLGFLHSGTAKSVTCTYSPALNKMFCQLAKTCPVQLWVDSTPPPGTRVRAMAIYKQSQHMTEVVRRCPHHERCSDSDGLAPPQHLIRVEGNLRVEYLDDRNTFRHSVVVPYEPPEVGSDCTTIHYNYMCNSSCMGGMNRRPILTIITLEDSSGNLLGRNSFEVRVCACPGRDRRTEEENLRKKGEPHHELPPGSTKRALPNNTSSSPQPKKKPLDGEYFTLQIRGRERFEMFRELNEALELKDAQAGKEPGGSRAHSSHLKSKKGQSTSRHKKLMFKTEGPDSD
human Peroxisome Proliferator-activated Receptor delta (PPARd), PPARD (gene 5467), sequence (Q03181 whole entry, looked up, the tested form may be a part): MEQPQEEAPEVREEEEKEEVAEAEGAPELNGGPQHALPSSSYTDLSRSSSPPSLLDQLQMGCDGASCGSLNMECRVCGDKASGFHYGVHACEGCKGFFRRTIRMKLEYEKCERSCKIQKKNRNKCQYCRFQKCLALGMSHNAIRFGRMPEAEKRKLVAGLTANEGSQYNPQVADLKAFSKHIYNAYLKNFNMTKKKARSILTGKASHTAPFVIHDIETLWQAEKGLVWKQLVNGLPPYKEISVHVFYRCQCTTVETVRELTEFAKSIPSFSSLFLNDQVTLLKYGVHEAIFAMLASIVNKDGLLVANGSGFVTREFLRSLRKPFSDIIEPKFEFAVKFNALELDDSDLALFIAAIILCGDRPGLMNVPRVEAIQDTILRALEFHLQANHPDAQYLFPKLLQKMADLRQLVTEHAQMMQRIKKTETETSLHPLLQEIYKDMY
human Peroxisome Proliferator-activated Receptor alpha (PPARa), PPARA (gene 5465), sequence (Q07869 whole entry, looked up, the tested form may be a part): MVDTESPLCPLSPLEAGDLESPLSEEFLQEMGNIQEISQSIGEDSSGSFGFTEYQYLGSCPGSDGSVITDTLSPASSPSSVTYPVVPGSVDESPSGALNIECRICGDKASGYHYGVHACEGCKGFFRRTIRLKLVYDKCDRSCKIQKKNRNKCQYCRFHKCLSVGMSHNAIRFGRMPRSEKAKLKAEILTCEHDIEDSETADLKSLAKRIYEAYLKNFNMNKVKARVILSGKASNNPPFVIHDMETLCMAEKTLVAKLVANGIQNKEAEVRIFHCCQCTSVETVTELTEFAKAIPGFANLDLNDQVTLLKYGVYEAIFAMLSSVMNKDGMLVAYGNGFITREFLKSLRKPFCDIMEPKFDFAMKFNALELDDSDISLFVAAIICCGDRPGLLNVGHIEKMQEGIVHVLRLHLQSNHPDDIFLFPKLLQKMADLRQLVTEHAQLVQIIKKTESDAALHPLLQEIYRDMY

With `Cc1occc(=O)c1O`, the compound was called inactive in [1], in test [2], in test [3], in test [4], in test [5] and in [6]. For the same compound, the outcome in test [7] and in test [8] was inactive.

On to `Cc1cc(SC2=C(O)C[C@@](CCc3ccc(N)cc3)(C(C)C)OC2=O)c(C(C)(C)C)cc1CO`, for which the compound was classed as inactive in [1], in [3], in test [9], in test [4], in [5] and in test [6]. Further, the result in [7] and in test [10] was inactive. Moreover, the concentration at half-maximal activity (AC50) (in general, the midpoint of the concentration-response curve, whichever way the signal moves) in test [2] was 4.49 µM (active).

On to `CCN(CC)CCOc1ccc(C(=C(Cl)c2ccccc2)c2ccccc2)cc1`, for which the result in [1], in test [3], in [8] and in test [10] was inactive. Moreover, the AC50 in test [3] was 7.1 µM (active); in test [4] it was 13.5 µM (active); in test [5] it was 6.51 µM (active); in [6], 13.8 µM (active); in [7] it was 12.4 µM (active).

Consider `CCCCCCCCCCCCCCCCO`, for which the outcome in test [1], in test [2], in test [3], in test [4], in test [5] and in [6] was inactive. The outcome in [7], in test [8] and in [10] was inactive.

On to `NC=O`, for which the result in test [1], in [2], in test [3], in test [4], in test [5] and in test [6] was inactive. For the same compound, the result in test [7], in test [8] and in test [10] was inactive.

With `O=C(O)CN(CC(=O)O)CC(=O)O`, the call in test [1], in test [2], in test [3], in test [9], in [4] and in test [5] was inactive. Further, the outcome in test [6], in test [7], in test [8] and in test [10] was inactive.

Consider `CO[C@@H]1COCC[C@@H]1N[C@@H]1CC[C@@](C(=O)N2CCc3ncc(C(F)(F)F)cc3C2)(C(C)C)C1`, for which the outcome in test [1], in [2], in test [3], in test [9], in [4] and in test [5] was inactive. Further, the outcome in test [6], in test [7] and in test [10] was inactive.

Regarding `CC(=O)CC(c1ccccc1)c1c(O)c2ccccc2oc1=O` (configuration not stated), in [2], the half-maximal activity concentration (AC50) is 27 µM (active). Further, the result in test [2], in [3], in test [4], in [5], in test [6] and in test [7] was inactive. The compound was called inactive in [8].

For `C/C=C/c1ccc(OC)cc1`, the result in test [1], in [2], in test [3], in test [4], in test [5] and in [6] was inactive. The outcome in test [7], in test [8] and in test [10] was inactive.

Turning to `CCCCOC(=O)CCCCC(=O)OCCCC`, the compound was called inactive in [1], in [2], in test [3], in test [4], in test [5] and in test [6]. The result in [7], in test [8] and in test [10] was inactive.

For the compound `CCC(C)N(C)C(=O)c1cc2ccccc2c(-c2ccccc2Cl)n1` (configuration not stated), the call in test [1], in test [4], in [5], in [6], in [7] and in test [10] was inactive. Besides, the half-maximal activity concentration (AC50) in [2] is 16.8 µM (active); in [3], 37 µM (active); in [9] it was 27.3 µM (active).

With `O=NO`, the compound was called inactive in [1], in test [2], in [3], in test [4], in test [5] and in test [6]. Moreover, the result in test [7] and in test [8] was inactive.

Take `CCCC(=O)O`: the compound was classed as inactive in [1], in [2], in test [3], in test [4], in test [5] and in [6]. In addition, in [7], the outcome was inactive.

As for `O=C(O)c1cccnc1`, the compound was called inactive in [1], in [2], in test [3], in test [4], in [5] and in test [6]. For the same compound, the outcome in [7], in [8] and in test [10] was inactive.

With `CC(=O)OCC(COC(C)=O)OC(C)=O`, the compound was classed as inactive in test [1], in [2], in [3], in test [4], in test [5] and in test [6]. In addition, the outcome in test [7] and in test [10] was inactive.

On to `CSc1ccc(Oc2ccc(S(N)(=O)=O)cc2CN(C)C)cc1C`, for which the outcome in test [1], in [2], in [4], in test [5], in test [6] and in test [7] was inactive. The half-maximal activity concentration (AC50) in [3] is 33 µM (active).

Take `CC(=O)OC1CC(C)OC(C)O1` (configuration not stated): the result in test [1], in test [3], in test [4], in test [5], in test [6] and in test [7] was inactive. In test [10], the compound was called inactive. Moreover, the AC50 in test [2] was 68.9 µM (active).

Consider `O=C(NS(=O)(=O)/C=C/c1cccs1)c1ccc(F)cc1Br`, for which, in test [2], the AC50 was 44.7 µM (active). Further, the result in test [3], in test [4], in test [5], in test [6] and in test [7] was inactive.

Consider `O=Cc1ccccc1C=O`, for which the compound was classed as inactive in test [2], in [3], in test [4], in test [5], in test [6] and in test [7]. Further, the compound was called inactive in test [8] and in test [10].

In the case of `O=C1c2c(O)cccc2Cc2cccc(O)c21`, the compound was classed as inactive in [2], in [3], in [9], in test [5], in test [6] and in test [7]. Moreover, the call in test [8] was inactive. In [4], the AC50 is 5.39 µM (active).

In the case of `CC(C)NCC(O)c1ccc(O)c(O)c1` (configuration not stated), the compound was called inactive in test [2], in test [3], in test [4], in test [5], in [6] and in test [7]. In addition, in [10], the compound was classed as inactive.

For `OCC(O)CO`, the outcome in test [4], in test [5], in test [6] and in test [7] was inactive.

As to `COc1ccc(C(=O)Nc2nc3ccccc3c(NCc3ccccc3)c2C#N)cc1`, the results for the AC50 in test [2] and in [3] were 0.952 µM (active) and 7.37 µM (active), respectively. The compound was classed as inactive in [9], in test [4], in [5], in [6], in [7] and in test [8]. For the same compound, in test [10], the result was inactive.

For the origin of these results see PubChem BioAssay (EPA / NIEHS).
